Measured values from ChEMBL document CHEMBL3988442, “University of Dundee, Small-Polar-MMV Screening Library” (2021).
For some of these results: Measured potencies and affinities stand elsewhere.

Legend:
Set-up in all cases: scale not given: direction of the effect not stated beside the values
[1] = biological target: Protein translocase subunit SecA (Escherichia coli (strain K12)) (UniProt P10408); assay: Assay to Identify E. coli SecA ATPase Inhibitors; assay type: functional; settings: 30 µM
[2] = biological target: T1, Ubiquitin-activating enzyme e1, putative (Leishmania donovani (strain BPK282A1)) (UniProt E9BSI1); assay: Leishmania donovani Ubiquitin Activating Enzyme (LdE1); assay type: functional; settings: 30 µM
T1 sequence (whole entry): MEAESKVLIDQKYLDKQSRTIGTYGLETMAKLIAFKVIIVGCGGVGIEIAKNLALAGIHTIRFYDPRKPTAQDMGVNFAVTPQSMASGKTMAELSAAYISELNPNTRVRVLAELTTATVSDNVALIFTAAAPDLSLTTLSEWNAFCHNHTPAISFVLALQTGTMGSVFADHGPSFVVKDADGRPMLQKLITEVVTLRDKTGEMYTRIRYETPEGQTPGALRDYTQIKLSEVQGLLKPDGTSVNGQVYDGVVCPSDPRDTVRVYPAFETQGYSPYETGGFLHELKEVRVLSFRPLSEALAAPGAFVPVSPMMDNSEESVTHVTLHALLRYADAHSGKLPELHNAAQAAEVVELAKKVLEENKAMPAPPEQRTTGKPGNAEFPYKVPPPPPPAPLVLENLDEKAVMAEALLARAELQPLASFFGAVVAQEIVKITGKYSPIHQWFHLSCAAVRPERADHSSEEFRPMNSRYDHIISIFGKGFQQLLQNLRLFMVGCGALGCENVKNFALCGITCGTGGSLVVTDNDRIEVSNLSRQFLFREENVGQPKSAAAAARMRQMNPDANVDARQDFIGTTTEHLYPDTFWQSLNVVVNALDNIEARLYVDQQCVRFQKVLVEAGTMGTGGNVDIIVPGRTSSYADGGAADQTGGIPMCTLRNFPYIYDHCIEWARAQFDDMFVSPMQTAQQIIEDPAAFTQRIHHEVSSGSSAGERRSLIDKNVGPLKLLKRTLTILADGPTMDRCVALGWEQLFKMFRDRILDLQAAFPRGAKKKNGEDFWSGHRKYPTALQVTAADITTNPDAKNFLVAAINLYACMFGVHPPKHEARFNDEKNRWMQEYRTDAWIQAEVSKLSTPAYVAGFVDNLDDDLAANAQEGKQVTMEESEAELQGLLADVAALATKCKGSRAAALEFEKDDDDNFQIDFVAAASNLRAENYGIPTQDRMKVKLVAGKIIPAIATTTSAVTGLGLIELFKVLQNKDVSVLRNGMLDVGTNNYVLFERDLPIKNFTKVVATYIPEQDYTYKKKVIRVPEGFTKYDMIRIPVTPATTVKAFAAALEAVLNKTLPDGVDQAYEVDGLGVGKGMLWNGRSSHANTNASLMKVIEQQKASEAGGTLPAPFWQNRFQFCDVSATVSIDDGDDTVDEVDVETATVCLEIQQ

[3] = biological target: AMP-activated protein kinase, AMPK (Homo sapiens) (UniProt P54646+O43741+P54619+Q9UGJ0+Q9Y478+Q13131+Q9UGI9); assay: AMP-dependent Kinase enzyme assay. An in vitro enzyme assay that detects ADP turnover that is directly proportional to AMPK activity. This uses naive AMPK that is activated during the assay with MK-8722; assay type: functional; settings: 30 µM
[4] = biological target: Sialic acid-binding Ig-like lectin 9 (Homo sapiens) (UniProt Q9Y336); assay: Hs-Siglec9 ALPHAscreen SOP 20170721; settings: 10 µM
Trypanosoma cruzi = assay: Trypanosoma cruzi phosphomannomutase and mannose-1-phosphate guanylyltransferase assay; assay type: functional; settings: 10 µM
[5] = biological target: T2, Arginase-2, mitochondrial (Homo sapiens) (UniProt P78540); assay: in vitro enzyme assay to detect the production of urea directly proportional to the activity of Arginase II; assay type: functional; settings: 33.3 µM; note: in the data most compounds retested in dose-response had high values
T2 sequence (whole entry): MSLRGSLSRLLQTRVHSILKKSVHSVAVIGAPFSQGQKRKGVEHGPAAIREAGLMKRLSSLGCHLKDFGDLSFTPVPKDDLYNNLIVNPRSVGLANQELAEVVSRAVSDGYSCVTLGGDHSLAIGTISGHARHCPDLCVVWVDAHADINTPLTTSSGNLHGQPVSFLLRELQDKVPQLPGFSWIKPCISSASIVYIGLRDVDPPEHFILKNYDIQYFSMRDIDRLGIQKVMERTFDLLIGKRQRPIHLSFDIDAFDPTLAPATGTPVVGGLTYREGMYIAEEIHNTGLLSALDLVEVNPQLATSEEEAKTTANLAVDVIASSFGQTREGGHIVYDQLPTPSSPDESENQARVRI

[6] = biological target: T3, Proteasome subunit beta (Trypanosoma cruzi) (UniProt O96673); assay: Trypanosoma cruzi proteasome chymotrypsin-like activity (TcProtChymo) assay.; note: in the data most compounds retested in dose-response had high values; assay type: functional; settings: 9.37 µM
T3 sequence (whole entry): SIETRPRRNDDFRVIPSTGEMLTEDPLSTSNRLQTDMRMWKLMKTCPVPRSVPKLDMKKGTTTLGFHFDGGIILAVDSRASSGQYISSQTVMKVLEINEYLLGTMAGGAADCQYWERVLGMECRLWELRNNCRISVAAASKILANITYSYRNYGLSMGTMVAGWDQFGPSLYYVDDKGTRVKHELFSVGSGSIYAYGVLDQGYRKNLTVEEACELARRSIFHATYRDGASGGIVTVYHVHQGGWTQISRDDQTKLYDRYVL

Homo sapiens = species: Homo sapiens; assay: To identify inhibition of the IFN signalling (Jak-Stat) pathway via expression of an eGFP reporter gene under the control of an IFN-stimulated response element (ISRE) containing MxA promoter.; assay type: functional; settings: 30 µM
[7] = biological target: T4, Tyrosyl-tRNA synthetase, putative (Trypanosoma cruzi (strain CL Brener)) (UniProt Q4DSP6); assay: Trypanosoma cruzi tyrosyl tRNA synthetase (TcYRS) _High Tyrosine SOP; assay type: functional; settings: 30 µM; note: in the data most compounds retested in dose-response had high values
T4 sequence (whole entry): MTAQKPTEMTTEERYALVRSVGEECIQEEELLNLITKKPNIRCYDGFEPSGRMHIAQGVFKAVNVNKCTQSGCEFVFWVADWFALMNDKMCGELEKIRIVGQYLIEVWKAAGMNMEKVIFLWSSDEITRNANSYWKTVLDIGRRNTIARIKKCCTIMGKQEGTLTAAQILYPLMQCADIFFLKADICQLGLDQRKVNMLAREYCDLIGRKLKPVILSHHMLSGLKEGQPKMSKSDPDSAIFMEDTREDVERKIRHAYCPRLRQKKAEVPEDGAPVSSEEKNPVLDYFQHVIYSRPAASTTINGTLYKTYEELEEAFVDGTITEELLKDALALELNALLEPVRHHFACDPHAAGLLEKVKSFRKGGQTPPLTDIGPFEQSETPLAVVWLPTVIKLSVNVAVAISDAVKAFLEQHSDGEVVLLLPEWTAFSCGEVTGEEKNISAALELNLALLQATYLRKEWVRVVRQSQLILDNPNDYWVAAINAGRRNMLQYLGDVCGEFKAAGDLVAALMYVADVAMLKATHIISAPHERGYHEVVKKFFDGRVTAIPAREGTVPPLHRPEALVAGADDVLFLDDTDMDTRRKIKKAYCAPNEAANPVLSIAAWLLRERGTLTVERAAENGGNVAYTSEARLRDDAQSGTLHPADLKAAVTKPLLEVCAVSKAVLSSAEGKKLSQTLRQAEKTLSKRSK

[8] = biological target: T4, Tyrosyl-tRNA synthetase, putative (Trypanosoma cruzi (strain CL Brener)); assay: Trypanosoma cruzi tyrosyl tRNA synthetase (TcYRS) SOP; assay type: functional; settings: 30 µM
[9] = biological target: Chromo domain-containing protein 1 (Saccharomyces cerevisiae (strain ATCC 204508 / S288c) (Baker's yeast)) (UniProt P32657); assay: ScCHD-1 Enzyme Inhibition Assay; assay type: functional; settings: 30 µM; note: in the data most compounds retested in dose-response had high values
Chain of Chromo domain-containing protein 1 (Saccharomyces cerevisiae (strain ATCC 204508 / S288c) (Baker's yeast)) (P32657 whole entry, the tested form may be a part): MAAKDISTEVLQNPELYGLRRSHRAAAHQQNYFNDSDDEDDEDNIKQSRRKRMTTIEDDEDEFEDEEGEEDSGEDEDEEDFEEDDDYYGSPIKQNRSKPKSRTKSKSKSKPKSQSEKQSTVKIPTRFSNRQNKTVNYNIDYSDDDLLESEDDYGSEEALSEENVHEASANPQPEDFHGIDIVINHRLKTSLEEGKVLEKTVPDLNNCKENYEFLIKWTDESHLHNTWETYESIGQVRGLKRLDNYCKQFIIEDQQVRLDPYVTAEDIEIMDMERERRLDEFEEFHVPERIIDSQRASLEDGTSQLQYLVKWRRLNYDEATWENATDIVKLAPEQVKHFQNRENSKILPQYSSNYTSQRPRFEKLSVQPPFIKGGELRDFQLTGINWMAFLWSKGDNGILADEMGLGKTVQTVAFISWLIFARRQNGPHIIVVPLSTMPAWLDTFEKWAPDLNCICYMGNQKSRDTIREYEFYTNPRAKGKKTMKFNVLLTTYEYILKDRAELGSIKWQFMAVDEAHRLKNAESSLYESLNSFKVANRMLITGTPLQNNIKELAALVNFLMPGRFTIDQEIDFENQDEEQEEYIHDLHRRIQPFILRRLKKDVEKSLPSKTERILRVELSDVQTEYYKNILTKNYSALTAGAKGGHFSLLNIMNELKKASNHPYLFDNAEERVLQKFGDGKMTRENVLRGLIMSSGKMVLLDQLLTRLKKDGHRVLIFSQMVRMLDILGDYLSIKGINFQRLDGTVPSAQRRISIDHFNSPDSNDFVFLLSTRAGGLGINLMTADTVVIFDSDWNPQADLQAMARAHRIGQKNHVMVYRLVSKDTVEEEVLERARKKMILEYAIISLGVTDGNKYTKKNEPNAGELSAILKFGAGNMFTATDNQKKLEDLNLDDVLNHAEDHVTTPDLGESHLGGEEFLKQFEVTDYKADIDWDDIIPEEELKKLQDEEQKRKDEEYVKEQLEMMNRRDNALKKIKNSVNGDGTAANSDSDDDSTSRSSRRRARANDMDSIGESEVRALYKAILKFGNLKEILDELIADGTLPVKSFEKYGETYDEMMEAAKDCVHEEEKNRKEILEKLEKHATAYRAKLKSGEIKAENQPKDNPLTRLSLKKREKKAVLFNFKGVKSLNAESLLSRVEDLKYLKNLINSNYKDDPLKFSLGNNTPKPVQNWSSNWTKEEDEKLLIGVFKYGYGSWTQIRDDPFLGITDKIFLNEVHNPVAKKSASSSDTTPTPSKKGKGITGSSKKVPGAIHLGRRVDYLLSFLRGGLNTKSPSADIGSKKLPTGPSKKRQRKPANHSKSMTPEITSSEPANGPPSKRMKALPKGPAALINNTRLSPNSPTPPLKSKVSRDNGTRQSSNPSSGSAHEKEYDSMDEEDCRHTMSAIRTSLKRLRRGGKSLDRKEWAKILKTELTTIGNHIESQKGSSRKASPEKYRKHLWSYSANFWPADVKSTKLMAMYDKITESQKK

Chain of Sialic acid-binding Ig-like lectin 9 (Homo sapiens) (Q9Y336 whole entry): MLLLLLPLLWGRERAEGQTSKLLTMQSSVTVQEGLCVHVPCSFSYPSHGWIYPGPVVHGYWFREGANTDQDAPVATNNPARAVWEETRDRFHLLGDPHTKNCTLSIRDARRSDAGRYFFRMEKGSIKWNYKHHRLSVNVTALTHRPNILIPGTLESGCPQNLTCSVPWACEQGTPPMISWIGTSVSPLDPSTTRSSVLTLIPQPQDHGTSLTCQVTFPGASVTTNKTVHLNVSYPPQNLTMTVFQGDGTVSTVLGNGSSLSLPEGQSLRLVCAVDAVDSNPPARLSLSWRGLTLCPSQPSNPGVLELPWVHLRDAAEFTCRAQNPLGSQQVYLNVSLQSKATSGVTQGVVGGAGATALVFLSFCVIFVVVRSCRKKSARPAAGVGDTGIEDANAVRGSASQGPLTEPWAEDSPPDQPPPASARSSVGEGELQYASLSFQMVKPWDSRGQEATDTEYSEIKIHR
Chain of Protein translocase subunit SecA (Escherichia coli (strain K12)) (P10408 whole entry): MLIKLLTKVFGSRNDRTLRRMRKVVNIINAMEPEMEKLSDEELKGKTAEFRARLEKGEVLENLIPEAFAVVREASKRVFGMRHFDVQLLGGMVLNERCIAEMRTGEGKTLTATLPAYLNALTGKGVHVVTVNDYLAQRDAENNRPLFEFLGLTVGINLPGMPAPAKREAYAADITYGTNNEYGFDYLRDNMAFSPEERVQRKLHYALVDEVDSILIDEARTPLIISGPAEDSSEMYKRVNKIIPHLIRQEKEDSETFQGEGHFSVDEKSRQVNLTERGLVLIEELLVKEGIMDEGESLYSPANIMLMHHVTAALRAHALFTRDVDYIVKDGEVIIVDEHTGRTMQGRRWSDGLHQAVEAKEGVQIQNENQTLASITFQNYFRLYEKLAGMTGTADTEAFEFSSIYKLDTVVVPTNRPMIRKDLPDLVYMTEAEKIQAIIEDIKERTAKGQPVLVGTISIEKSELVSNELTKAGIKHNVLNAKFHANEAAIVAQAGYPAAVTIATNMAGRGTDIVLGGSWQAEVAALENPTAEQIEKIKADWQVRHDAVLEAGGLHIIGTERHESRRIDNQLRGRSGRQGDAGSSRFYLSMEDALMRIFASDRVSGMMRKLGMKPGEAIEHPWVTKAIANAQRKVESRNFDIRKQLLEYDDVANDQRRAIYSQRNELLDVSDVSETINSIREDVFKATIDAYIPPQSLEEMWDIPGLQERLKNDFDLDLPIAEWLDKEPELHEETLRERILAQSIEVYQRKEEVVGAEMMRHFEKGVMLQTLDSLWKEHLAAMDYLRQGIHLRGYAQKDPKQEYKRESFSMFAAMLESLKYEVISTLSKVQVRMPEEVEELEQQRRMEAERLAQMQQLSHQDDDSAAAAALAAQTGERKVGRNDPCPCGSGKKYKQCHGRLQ

Row | SMILES | Percent Effect [1] [%] | Percent Effect [2] [%] | Percent Effect [3] [%] | Percent Effect [4] [%] | Percent Effect (Trypanosoma cruzi) [%] | Percent Effect [5] [%] | Percent Effect [6] [%] | Percent Effect (Homo sapiens) [%] | Percent Effect [7] [%] | Percent Effect [8] [%] | Percent Effect [9] [%]
1 | OCCN1CCN(Cc2coc(-c3ccc(Cl)cc3)n2)CC1 | -2.69 | -2.6 | 3.9 | 4.43 | 3 | 4.27 | 1.35 | -6.89 | 0 | 7.32 | -3.24
2 | Cc1ccc(NC2CCN(C(=O)c3cccc(F)c3F)CC2)nn1 | 0.567 | -6.33 | 2.51 | 4.94 | 0.308 | -0.645 | 1.54 | 10.2 | 4.17 | 5.06 | -24.5
3 | CCc1nnc(CN(C)c2nc(C3CCCC3)nc3c2cnn3C)o1 | -4.33 | 4.17 | 7.51 | 2.48 | 3.79 | 2.65 | 10.5 | 7.5 | 1.05 | 7.69 | -2.84
4 | O=C(NCCCn1cccn1)N1CCCC1c1ccncc1 (configuration not stated) | -5.24 | 2.67 | -0.283 | 0.781 | -6.13 | -1.56 | 15.3 | 25.4 | 0.546 | 1.24 | -6.79
5 | Cn1ccnc1CN1CCC2(CC(=O)N(c3cccc(F)c3)C2)C1 (configuration not stated) | 1.4 | 10.4 | 15 | -4.43 | -7.2 | 7.1 | 14.8 | 6.27 | 7.41 | 14.1 | -7.71
6 | Cc1nccn1CC1CCCN1S(=O)(=O)Cc1ccon1 (configuration not stated) | -1.65 | 20.2 | -1.52 | -6.85 | 3.68 | -6.84 | 14 | 7.78 | 5.42 | 3.8 | -7.21
7 | CCn1cnnc1CNC(=O)NCC(c1cccs1)N1CCCC1 (configuration not stated) | -2.72 | 18.2 | 0.236 | 9.73 | 2.43 | -1.42 | 8.11 | 10.8 | 5.83 | 19.5 | -6.68
8 | Cc1cnn(C2CCCN(C(=O)Cc3cn4ccccc4n3)C2)c1 (configuration not stated) | -5.24 | 19 | -2.41 | -0.453 | -0.103 | -1.5 | 11.8 | 4.05 | 1.04 | 17.7 | -26.5
9 | CC(=O)NCCN1CCC(c2cccs2)CC1 | -3.79 | 5.48 | 4.81 | 1.43 | 6.27 | -1.36 | 17.9 | 3.79 | 2.15 | 10 | -6.86
10 | CC(C)c1nnc2n1CCN(C(=O)c1ccc(-n3cnnc3)cc1)C2 | -9.19 | -10.4 | -7.99 | -9.83 | 8.13 | -7.79 | 13.5 | 0.957 | 5.71 | 18.8 | -23.7
11 | CC(C(=O)NCCOc1ccc2c(c1)OCO2)n1cncn1 (configuration not stated) | -1.18 | 20.2 | -6.18 | -3.69 | -2.17 | 6.08 | 11.6 | -12.4 | 6.4 | 13.9 | -2.77
12 | CN(Cc1ncc(-c2ccccc2)o1)CC1CCCN1c1cccnn1 (configuration not stated) | -0.973 | -26 | 3.71 | 2.54 | 7.74 | -1.9 | 1.54 | -9.54 | 2.86 | 9.41 | -9.3
13 | Cc1cc(F)ccc1CNCCn1cccn1 | -2.76 | -1.39 | -3.57 | 0.503 | 5.15 | -0.883 | 8.95 | 1.75 | 1.05 | 2.56 | -0.034
14 | c1csc(CN2Cc3nccn3CC(Cn3cncn3)C2)n1 (configuration not stated) | 1.97 | 2.74 | 0.961 | 63.8 | -0.794 | 3.19 | 11.2 | -1.52 | 4.17 | 13.6 | -0.0341
15 | Cc1cc(C[S+]([O-])CC(=O)NCC(C)C)no1 (configuration not stated) | -4.4 | 18.2 | 6.46 | -1.61 | -2.06 | -2.49 | 0.676 | -13.6 | 7.77 | 12.2 | -5.33
16 | N#Cc1cccc(SCCS(N)(=O)=O)c1 | -3.48 | 1.39 | -2.94 | 14.2 | 5.15 | -9.27 | 15.3 | 7.55 | 0 | 5.13 | -3.3
17 | COc1ccc(CNC(=O)NC2CCN(CC(F)F)CC2)cc1C | -6.96 | 5.41 | -0.551 | 14.3 | 3.23 | 3.72 | 2.15 | -4.85 | 4.3 | 13.6 | -4.89
